HT1080NT lethal = qHTS for induction of synthetic lethality in tumor cells producing 2HG: qHTS for the HT-1080-NT fibrosarcoma cell line; HT-1080-NT fibrosarcoma viability, CellTiter-Glo ATP luminescence, 48 h; Potency, µM (highest dose often 46.1 µM), for the others: at the highest dose activity, negative = less viability, most hits filed as cytotoxic; 1.6% of 360,000 active; AID 686970, 2013;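 further: NT is the 2HG producing partner of a matched IDH1 knockdown line; potency means the concentration at half of the fitted maximal effect; 0% = DMSO-treated cells and -100% = media-only wells without cells; nearly all actives have a fitted effect of over 55% in size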
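HT-1080-NT fibrosarcoma cells (2HG-overproducing), 750 cells/well in RPMI with 5% FBS, dosed after 2 h and incubated 48 h at 37C. CellTiter-Glo luminescence normalized to DMSO and no-cell wells; concentration-response curves fitted and classed.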
DT40 TDP1 no CPT = qHTS for Inhibitors of human tyrosyl-DNA phosphodiesterase 1 (TDP1): qHTS in cells in absence of CPT | DT40 Tdp1-/- hTDP1 cells, no CPT, ATP luminescence, 48 h | Potency, µM (titrated, usually from 46.2 µM), for the others: at the top dose activity change, negative = growth inhibition, usual class: inhibitors | 15% of 420,000 active | AID 686978, 2013; further: potency means the concentration at half of the fitted maximal effect; nearly all actives have a fitted effect of over 55% in size
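Camptothecin absent (DMSO only). Human TDP1-complemented DT40 knockout cells, 400 cells/well, 37 °C for minimum 48 hr; ATP measured via CellTiter-Glo, 30 min dark incubation, luminescence.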
HT1080 IDH1KD tx = qHTS for induction of synthetic lethality in tumor cells producing 2HG: qHTS for the HT-1080-IDH1KD cell line | AID 686971, 2013 | HT-1080 IDH1 knockdown viability, ATP luminescence, 48 h | Potency, µM (top dose mostly 46.1 µM), for the others: top-dose activity, negative = toxicity, hits mostly cytotoxic | 2% of 360,000 active;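 further: potency means the concentration at half of the fitted maximal effect; 0% = DMSO wells and -100% = cell-free medium wells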
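HT-1080-IDH1KD cells (IDH1 knocked down), 750/well in RPMI with 5% FBS, treated with compound 48 h at 37 degrees C. Viability by CellTiter-Glo luminescence, normalised to DMSO and no-cell wells; concentration-response curves classed.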
TDP1 cell CPT = qHTS for Inhibitors of human tyrosyl-DNA phosphodiesterase 1 (TDP1): qHTS in cells in presence of CPT; chicken DT40 Tdp1-/-;hTDP1 cells + 20 nM CPT, ATP luminescence, 48 h; 12% of 420,000 active; AID 686979, 2013; Potency, µM (titrated, usually from 46.2 µM), for the others: top-dose activity change, negative = growth inhibition, most hits filed as inhibitors; further: potency means the concentration at half of the fitted maximal effect; nearly all actives have a fitted effect of over 55% in size
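Cell growth measured by CellTiter-Glo luminescence after a minimum 48 h, 37 C compound exposure with 20 nM CPT in Tdp1-knockout DT40 cells stably expressing hTDP1, seeded 400/well; qHTS titration format.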
IL1B secr inh = qHTS for Inhibitors of Inflammasome Signaling: IL-1-beta AlphaLISA Primary Screen; 4.7% of 360,000 active; activity change, % at 57.5 µM; THP-1 LPS/ATP IL-1B secretion, AlphaLISA, 16 h; active compounds read low; AID 743279, 2014; in the data active means activity change below about -50%; inconclusive means mostly about -30% to -49%
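THP-1 cells pretreated 1 hr with compounds (up to 57.5 uM final), then stimulated with LPS (250 ng/mL final) plus ATP (1.25 mM final); secreted IL-1B measured by AlphaLISA after 16 hr, decreased signal indicating inhibition.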
Active calls of the source: *; u = inconclusive; x = no result shown; ! = a repeat was not active. This is a sample that favours compounds with a hit; in the whole collection about 19% have one here. Unless noted, the call rests on the fitted dose curve; in most records, active means well fitted curve in the direction sought with a large enough effect; inconclusive means small, poorly fitted or top-dose-only effect, or another doubt; inactive means no such curve, though single readings can be large; an effect the other way counts as inactive or inconclusive. Unless noted, on the % scale 0 is the no-effect control and ±100 the full control effect.

SMILES	HT1080NT lethal	DT40 TDP1 no CPT	HT1080 IDH1KD tx	TDP1 cell CPT	IL1B secr inh
Cc1ccc(C(=O)NCC(=O)OCC(=O)c2ccc3ccccc3c2)cc1	x	-15%	x	-14%	x
NC(=O)/C(=N\OC(=O)c1ccco1)c1nc(-c2ccc(Br)cc2)cs1	-19%	u	-19%	u	u
Cc1cccc(CNc2ncncc2-c2cccc(NS(C)(=O)=O)c2)c1	x	-29%	x	-21%	x
O=C(Nc1cccc(S(=O)(=O)NC2=NCCCCC2)c1)c1ccc(Cl)cc1	-2%	12µM*	-11%	23µM*	-8
CCCN(CCC)S(=O)(=O)c1ccc(NC(=O)Cc2cccs2)cc1	-22%	-32%	-23%	-24%	-8
O=C(Oc1coc(CSc2ncccn2)cc1=O)c1ccccc1[N+](=O)[O-]	-1%	u	3%	-17%	0
CCOC(=O)C/C(C)=N/NC(=O)C1CC1(c1ccccc1)c1ccccc1 (stereo not given)	4%	-19%	1%	-18%	2
O=C(NC(=S)Nc1cc(Cl)ccc1N1CCOCC1)c1ccc(-c2cccc(Cl)c2)o1	8%	-19%	1%	1%	17
CCCCCCCC#Cc1ccccc1/C=N/S(=O)c1ccc(C)cc1 (stereo not given)	12%	18µM*	5%	12µM*	32
Cc1sc2ncnc(NCC(c3ccco3)N(C)C)c2c1C (stereo not given)	5%	u	7%	-21%	17
O=C(Cc1ccc(F)cc1)N[C@@H]1c2ccccc2CC[C@H]1OCc1ccccc1	0%	-24%	-1%	-16%	-8
Cc1ccc(N(Cc2cc(=O)[nH]c3ccccc23)C(=O)CCl)c(C)c1	4.6µM*	15µM*	5.2µM*	15µM*	-105*
COC(=O)[C@H]1C[C@H](OC(=O)Nc2c(C)noc2C)[C@@]2(O)CN(S(=O)(=O)c3ccc(C)cc3)CC2[C@H]1C(=O)OC (stereo not given in full)	14%	u	6%	-22%	-13
CCCn1c(=N)n(CC(=O)C(C)(C)C)c2ccccc21	-13%	u	-16%	u	-7
CC(C)[C@H](NC(=O)OC(C)(C)C)c1cc(C(=O)N[C@@H](C)c2ccccc2)c(N)s1	-7%	u	-2%	u	-28
COc1ccc(N2CCN(C(CNS(=O)(=O)c3ccccc3)c3ccccc3)CC2)cc1 (stereo not given)	-2%	u	-2%	u	-13
O=C(COC(=O)CSc1ccc(Cl)cc1)Nc1ccc2[nH]c(=O)[nH]c2c1	-8%	u	-2%	-8%	0
COCCN(C(=O)COC(=O)/C=C/c1nc2ccccc2s1)c1c(N)n(Cc2ccccc2)c(=O)[nH]c1=O	-29%	u	u	u	-96*
Cc1cccc(N2CCN(C(=O)c3ccc4nc(-c5ccco5)c(-c5ccco5)nc4c3)CC2C)c1 (stereo not given)	1%	18µM*	-20%	18µM*	u
COc1ccc(OC)c(S(=O)(=O)N2Cc3ccccc3CC2C(=O)O)c1 (stereo not given)	-4%	-9%	9%	-5%	18
CCC1CCCCN1c1cc(C)nc2cc(-c3cccc(C)c3)nn12 (stereo not given)	u	13µM*	u	u	-99*
O=C(c1cccc(C(F)(F)F)c1)C1CCCN(Cc2cccn2-c2ccccn2)C1 (stereo not given)	u	15µM*	u	15µM*	-91*
COc1ccc(NC2CCCN(C(=O)c3ccccc3C(F)(F)F)C2)cc1 (stereo not given)	2%	u	10%	-20%	11
C[C@H](CO)N1C[C@H](C)[C@H](CN(C)C(=O)Nc2cccc(Oc3ccccn3)c2)OCc2cnnn2CCCC1=O	12%	u	12%	15%	8
Cc1ccc(C)c(Cn2nnc3c(=O)[nH]c(C4CCN(S(=O)(=O)c5ccc(S(=O)(=O)N(C)C)cc5)CC4)nc32)c1	-11%	u	0%	18µM*	u
SMILES	HT1080NT lethal	DT40 TDP1 no CPT	HT1080 IDH1KD tx	TDP1 cell CPT	IL1B secr inh
NC(=O)c1cccc(-c2ccnc3c2CC(C(=O)NCCC(F)(F)F)O3)c1 (stereo not given)	u	-20%	24%	u	16
Cc1ccc2oc(-c3ccc(C)c(NC(=O)c4ccc(N5CCC(C)CC5)c([N+](=O)[O-])c4)c3)nc2c1	x	0%	x	-4%	x
CN1CC(=O)N2C(c3cccc([N+](=O)[O-])c3)c3[nH]c4ccccc4c3C[C@H]2C1=O (stereo not given in full)	-21%	1.8µM*	-20%	1µM*	-3
CS(=O)(=O)N1N=C(c2ccc(Br)cc2)CC1c1cccs1 (stereo not given)	-5%	26µM*	-2%	21µM*	-22
CCCCCCn1c(=O)n2n(c1=O)[C@@H]1CN(S(=O)(=O)c3ccc(C)cc3)C[C@]1(O)[C@@H](OC(=O)NCc1ccccc1)C2	u	u	-20%	u	-71*
COc1ccc(CCNC(=O)c2ccc(CNS(=O)(=O)c3ccccc3)cc2)cc1OC	-12%	16µM*	-3%	18µM*	-11
CCCCNC(=O)N1CCCC(C(=O)c2cc(C)c(OC)c(C)c2)C1 (stereo not given)	-17%	16µM*	-5%	u	-14
COC(=O)C1=C(C)N(CC2CC2)C(=NCCN2CCOCC2)N[C@H]1c1ccccc1	5%	u	5%	u	9
COc1cc(C(=O)Oc2c(OC)cc(C(=S)N3CCOCC3)cc2OC)cc(OC)c1OC	4%	0%	7%	-2%	10
O=C1[C@H](Cc2ccccc2)NCCCC[C@H](c2ccc(Cl)cc2)N1Cc1ccccc1	u	16µM*!	u	u	-14
CCOc1ccc(-c2c[n+]3c(n2-c2ccccc2)CCCCC3)cc1	u	0.0073µM*	18µM*	0.082µM*	u
O=C1NC(=O)C(=C2CCOC2=O)N1	0%	6%	8%	-6%	-17
COC(=O)N1CCC[C@@]2(CCN(C(=O)Nc3ccccc3)C2)C1	x	-4%	x	10%	x
Cc1ccc(C2(c3ccc(C)cc3)CC2C(=O)Nc2ccc([N+](=O)[O-])cc2O)cc1 (stereo not given)	21µM*	2.6µM*	16µM*	3.7µM*	-73*
O=c1c(NCc2ccccc2Cl)nccn1-c1ccccc1	x	0%	x	-18%	x
Cc1cccc(NC(=O)c2sc3nc4c(cc3c2N)CN(Cc2ccccc2)CC4)c1	x	18µM*	x	15µM*	x
CCc1nn2c(=O)cc(COC(=O)c3cccc(NC(=O)COc4ccccc4F)c3)nc2s1	x	u	x	18µM*	x
CCOC(=O)N1CCC(NS(=O)(=O)c2ccc(NC(C)=O)c(Cl)c2)CC1	-6%	8.2µM*	-12%	23µM*	14
CCOC(=O)c1cnc2c(C)cccc2c1NCc1ccco1	-1%	-19%	-17%	-25%	-19
